Bioassay records deposited in PubChem BioAssay by National Center for Advancing Translational Sciences (NCATS).
Many of the other results were omitted from the sample, so hits are more common in it than they were.
KDM5B inh: blocks human KDM5B histone demethylase activity | Potency, µM (series often up to 57.7 µM), most hits filed as inhibitors | KDM5B demethylase, FDH-coupled NADH fluorescence (FDH is formaldehyde dehydrogenase) | hit rate 2.6% among 220,000 | Q9UGL1; active = well fitted inhibition curve with a large enough effect; also: nearly all actives have a fitted effect of over 70% in size
Target sequence (Q9UGL1 whole entry, looked up): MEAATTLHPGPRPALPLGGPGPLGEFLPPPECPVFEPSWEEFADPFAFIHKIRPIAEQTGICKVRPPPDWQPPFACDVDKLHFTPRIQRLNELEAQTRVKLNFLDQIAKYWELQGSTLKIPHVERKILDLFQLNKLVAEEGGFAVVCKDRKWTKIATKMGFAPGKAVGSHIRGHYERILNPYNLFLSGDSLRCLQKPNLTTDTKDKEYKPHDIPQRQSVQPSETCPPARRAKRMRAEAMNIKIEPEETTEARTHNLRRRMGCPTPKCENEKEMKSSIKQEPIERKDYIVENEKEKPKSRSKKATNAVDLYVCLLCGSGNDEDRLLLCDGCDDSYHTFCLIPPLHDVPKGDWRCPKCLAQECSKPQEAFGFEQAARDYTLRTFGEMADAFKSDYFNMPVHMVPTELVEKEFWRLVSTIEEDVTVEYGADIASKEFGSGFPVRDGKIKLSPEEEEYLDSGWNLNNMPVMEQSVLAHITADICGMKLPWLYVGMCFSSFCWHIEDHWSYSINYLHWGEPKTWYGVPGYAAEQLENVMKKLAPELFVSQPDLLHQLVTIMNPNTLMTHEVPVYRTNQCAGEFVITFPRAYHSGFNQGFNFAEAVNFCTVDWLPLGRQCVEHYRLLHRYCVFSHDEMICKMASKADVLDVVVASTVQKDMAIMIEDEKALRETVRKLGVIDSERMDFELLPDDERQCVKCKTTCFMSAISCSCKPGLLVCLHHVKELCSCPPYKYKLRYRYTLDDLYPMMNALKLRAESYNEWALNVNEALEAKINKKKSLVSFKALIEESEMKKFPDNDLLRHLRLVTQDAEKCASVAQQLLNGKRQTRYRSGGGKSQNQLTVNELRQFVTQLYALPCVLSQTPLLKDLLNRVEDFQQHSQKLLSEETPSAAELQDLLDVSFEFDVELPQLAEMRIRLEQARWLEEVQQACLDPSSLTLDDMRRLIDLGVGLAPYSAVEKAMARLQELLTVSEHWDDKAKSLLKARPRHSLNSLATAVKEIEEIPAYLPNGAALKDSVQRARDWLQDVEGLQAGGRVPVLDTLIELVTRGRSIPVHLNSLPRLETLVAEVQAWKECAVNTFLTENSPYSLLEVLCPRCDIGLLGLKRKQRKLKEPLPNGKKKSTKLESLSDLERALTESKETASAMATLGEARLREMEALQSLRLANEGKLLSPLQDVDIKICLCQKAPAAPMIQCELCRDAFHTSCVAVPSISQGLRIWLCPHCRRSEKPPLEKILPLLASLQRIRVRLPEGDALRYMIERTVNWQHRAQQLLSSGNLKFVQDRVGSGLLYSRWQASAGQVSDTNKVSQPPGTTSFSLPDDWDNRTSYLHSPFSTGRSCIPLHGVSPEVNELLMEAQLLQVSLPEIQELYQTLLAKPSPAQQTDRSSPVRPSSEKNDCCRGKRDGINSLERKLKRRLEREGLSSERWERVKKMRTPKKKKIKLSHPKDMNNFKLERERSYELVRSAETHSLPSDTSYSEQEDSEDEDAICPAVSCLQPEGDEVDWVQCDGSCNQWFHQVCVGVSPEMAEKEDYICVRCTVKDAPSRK
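KDM5BΔAP (200 nM final) in 50 mM HEPES pH 7.5, 0.01% Tween-20 was preincubated 10 min at RT with compound over a concentration range. Substrate mix (H3K4me3 12.5 µM, α-KG 25 µM, Fe²⁺, ascorbate, NAD⁺, FDH) was added, and NADH fluorescence change over 30 min gave dose-response curves.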
Of the large screens only hits and unclear results are named; the others gave an inactive call.

CSCCNC(=O)c1nc2sccn2c1Br	none
COc1ccc(-c2cc(C(=O)NC3CCNCC3)c3c(C)nn(-c4ccccc4)c3n2)cc1	KDM5B inh 79.4µM
c1coc(-c2nc3nccc(-c4ccc5c(c4)OCCCO5)n3n2)c1	KDM5B inh 28µM
O=C(Nc1ccc(N2CCOCC2)nc1)c1ccccc1Cl	none
CS(=O)(=O)NCCCNc1nc2ccccc2o1	none
COc1ccc(-n2ccnc2CN2CCC(Cc3nncn3C)CC2)cc1	none
CSc1ccccc1C(=O)NC(C)(C#N)C1CC1 (centres undefined)	none
O=C1CCC2(CCCN(c3ncc(Cl)cc3F)C2)CN1Cc1cccnc1 (centres undefined)	KDM5B inh 28µM
Cn1cc(-c2ccc(CO)cc2)c2nc(COc3ccccc3)cn2c1=O	none
COc1ccccc1CNC(=O)c1ccccc1C(F)(F)F	none
CN1CCN(CCCNC(=O)CN2CC3CC(C2)[C@H]2CCCC(=O)N2C3)CC1 (some centres undefined)	none
Cc1ccc(NC(=O)O[C@@H]2CO[C@H]3[C@@H]2OC[C@@H]3Nc2nccc(-c3ccccc3)n2)cc1	KDM5B inh 28.2µM
O=C(NCc1ccc(S(=O)(=O)N2CCOCC2)cc1)c1cc(-c2ccncc2)nc2ccccc12	none
Cn1nc(C(=O)Nc2ccnn2Cc2ccc(Br)cc2)c2ccccc2c1=O	none
Cc1ccsc1C(=O)N[C@@H]1CN(c2ncccn2)C[C@H]1CN(C)C	KDM5B inh 31.6µM
CCOC(=O)c1ccc(Nc2nc3ccccc3nc2NS(=O)(=O)c2ccc(C)c(C)c2)cc1	none
CN(C(=O)CCc1ncc(-c2ccccc2)o1)C1CC1	none
CN(Cc1ccccc1)C(=O)c1cc(-c2ccncc2)nc2ccccc12	none
COCCn1ccc2c(C3=CCOCC3)nc(-c3cccc(CO)c3)cc21	KDM5B inh 39.8µM
COc1ccc(-c2ccnc3nc(Cc4ccc(F)cc4)nn23)c(F)c1	KDM5B inh 25µM
COCCCNC(=O)c1cc(-c2ccncc2)nc2ccc(S(=O)(=O)N3CCOCC3)cc12	none
CNC(C)c1ccc(Oc2ccccc2)cc1 (centres undefined)	none
Cc1cn2c(=O)cc(CN3CC[C@@](C)(O)[C@@H](O)C3)nc2s1	KDM5B inh 32µM
Cc1ccc(CNc2oc(CC(C)C)nc2C#N)cc1	none
O=C(NCc1ccccc1F)c1cc2n(n1)CC(c1ccc(Cl)cc1)OC2 (centres undefined)	none
c1ccc(-c2cc(-c3ccccc3)nc(-c3ccccc3)c2)cc1	none
CCN(CCn1cccn1)C(=O)c1ccc2nc(-c3ccc(F)cc3)cn2c1	KDM5B inh 25µM
COc1ccccc1NC(=O)CSc1nc(N2CCCC2)c2c(c1C#N)CCCC2	none
O=C(Cc1c[nH]c2ncc(-c3cccnc3)cc12)NCCc1ccccn1	none
Cc1cc(C)n2nc(C(=O)Nc3cccc(Cl)c3C)nc2n1	none
O=C(c1ccc(-n2cnnn2)cc1O)N1CCCC(CCc2ccc(F)cc2)C1 (centres undefined)	none
Cc1nc2c(cnn2C(C)C)cc1C(=O)N(C)Cc1ccc(Cl)cc1Cl	none
CCOc1cc2nc(-c3ccc(OC)c(OC)c3)nc(N3CCC(C(N)=O)CC3)c2cc1OC	none
COc1cccc(-c2nc(SCc3cc(=O)n4c(C)csc4n3)n[nH]2)c1	none
Cc1cc(C)cc(Nc2ncnc3sc4c(c23)CCCC4)c1	none
COc1ccc(C23CC4CC(C2)CC(c2ccc(OC)c(C(=O)NC(c5ccccc5)c5ccccc5)c2)(C4)C3)cc1C(=O)NC(c1ccccc1)c1ccccc1	none
c1coc(-c2cc(CSc3ccc4c(c3)OCCCO4)no2)c1	none
CC(Sc1nc(CN2CCOCC2)nc2ccccc12)C(=O)Nc1cccc(F)c1 (centres undefined)	none
Cc1ccc(Nc2c(-c3ccc(N4CCOCC4)cc3)nc3ncccn23)cc1	none
CCN(C(=O)C1Cc2ccccc2C(=O)O1)c1c(N)n(Cc2ccccc2)c(=O)[nH]c1=O (centres undefined)	none
Cc1ccc(S(=O)(=O)N(CC(=O)NCCc2ccccc2)Cc2c(F)cccc2Cl)cc1	none
COc1ccc(-c2onc(C)c2C(=O)NCCOc2ccccc2)cc1	none
O=C(COC(=O)C12CC3CC(CC(Cl)(C3)C1)C2)Nc1ccc(Cl)cc1[N+](=O)[O-]	none
O=C1NCc2ccccc2CC12CCN(Cc1ccnc3ccccc13)C2 (centres undefined)	none
CCc1cccc(CC)c1NC(=O)c1cc(C)nc2ccccc12	none
Cc1noc(C)c1S(=O)(=O)N1CCCC2(C1)Nc1cccnc1NC2=NC1CCCC1 (centres undefined)	KDM5B inh 22µM
C#CCN(C)C(=O)CC1COc2ccc(C(=O)N3CCOCC3)cc2N1C (centres undefined)	none
O=C(CCn1nc(-c2ccccc2)c2ccccc2c1=O)Nc1ccc(Br)cc1	none
CN(C)C[C@@H]1CN(C)C[C@H]1NS(=O)(=O)c1ccc2c(c1)CCCC2	none
COC(=O)C(C)Oc1cc(Br)c(C=O)cc1OC (centres undefined)	none
O=C1c2c(nc(CNCc3cnccn3)n2Cc2ccccc2)NCCN1Cc1cccc(Cl)c1	KDM5B inh 25µM
O=C1NC2(CCN(Cc3ccc(F)cc3)C2)Oc2ccccc21 (centres undefined)	none
CCO[C@H]1CN(C(=O)c2cnc(Nc3ccccc3)nc2)C[C@@H]1O	none
CC(C)(C)NC(=O)C[C@@H]1CCNC[C@@H]1Cc1cc(-c2ccc(C(C)(C)C)cc2)on1	none
S=c1[nH]c(-c2ccc(Cl)cc2Cl)cs1	none
COc1ccccc1-c1n[nH]c2c1CC(=O)N(CC1CC1)C2	none
Cn1cc(-c2ccnc(N3CCOCC3)c2)c2nc(COc3ccc(Cl)cc3)cn2c1=O	none
Cc1nc(-c2ccccc2)sc1C(=O)N1CCN(Cc2ccc(C#N)cc2)CC1	none
COC(=O)c1sc(=S)n(-c2cc(Cl)ccc2C)c1N	none
CN(C)c1ncc2c(n1)C(C)(C(=O)Nc1ccccc1)CCC2 (centres undefined)	KDM5B inh 35µM
O=C1c2cnc(-c3ccccc3)nc2OCCN1Cc1ccccc1	none
c1cc2c(cc1-c1csc(NC3CC3)n1)OCCCO2	none
Cc1cc(Cl)ccc1NC1CN(C(=O)OC(C)(C)C)C1	none
Cc1nc(-n2nc(C)c(Cl)c2C)sc1C(=O)N1CCCCC1C (centres undefined)	none
CC(C)c1ccc(/C=C/C(=O)Nc2c(F)c(F)c(F)c(F)c2F)cc1	none
Cc1ccc(NC(=O)C(C)Sc2ccc(C(F)(F)F)cn2)cc1 (centres undefined)	none
O=C1CCC2(CCCN(c3nc4ccccc4s3)C2)CN1Cc1cccnc1 (centres undefined)	none
O=C(Cn1ccn2nc(-c3ccc(F)cc3)c(CO)c2c1=O)Nc1ccc(Cl)cc1F	KDM5B inh 31.6µM
COC(=O)c1ccc(C)c(NS(=O)(=O)c2c(C)nn(C)c2C)c1	none
COc1ccc(C(=O)Nc2ccc([C@H]3OCC(=O)N[C@@H]3CO)cc2)cc1OC	none
O=C(NCc1cccnc1)c1cc(-c2cnccc2Cl)c2cccn2n1	none
NC(=O)c1ccc2c(c1)C1(CCN(CC3CC3)C1)CN2Cc1ccccc1 (centres undefined)	KDM5B inh 35µM
CC1(C(=O)NCc2ccc(F)cc2)CCCc2cnc(Nc3cccnc3)nc21 (centres undefined)	none
COc1cccc(-c2ncc(CNC(=O)[C@H]3CC[C@@H](N)C3)s2)c1	KDM5B inh 25.1µM
CN(C)CC(=O)NC(=O)NCc1ccccc1	none
